Active and inactive are the calls of the source. How the source made its calls: active means hit-call score of the fitted dose curve at least 0.9, where 1 is the maximum; inactive means score below 0.9.
What follows are compounds tested on urokinase plasminogen activator (uPA), PLAU (gene 5328) (assay: BSK_KF3CT_uPA: BioMAP Diversity Plus: KF3CT Assay for urokinase plasminogen activator (uPA) Biomarker Activity (AID 2283075)). Conditions: primary human keratinocytes with fibroblasts; actives raise or lower the signal.
Experimental: BSK_KF3CT is a cell-based, multiplexed-readout assay that uses keratinocytes and foreskin fibroblasts, a human skin primary cell co-culture, with measurements taken at 24 hours after chemical dosing in a 96-well plate.BSK_KF3CTA is an assay component measured in the BSK_KF3CT assay. It measures uPA antibody related to regulation of gene expression using ELISA technology.Data from the assay component BSK_KF3CTA was analyzed into 1 assay endpoint. This assay endpoint, BSK_KF3CTA, was analyzed with bidirectional fitting relative to DMSO as the negative control and baseline of activity. Using a type of binding reporter, gain or loss-of-signal activity can be used to understand changes in the signaling as they relate to the gene PLAU. Furthermore, this assay endpoint can be referred to as a primary readout, because this assay has produced multiple assay endpoints where this one serves a signaling function. To generalize the intended target to other relatable targets, this assay endpoint is annotated to the protease intended target family, where the subfamily is serine protease.
The levels of cell surface (or secreted, indicated by the prefix "s") biomarker endpoints were measured by ELISA. Overt cytotoxicity to cells in confluent adherent cultures (all systems other than the BT system) was assessed by measuring total protein levels using sulforhodamine B (SRB) staining in parallel cultures at the time of biomarker measurements, indicated as SRB endpoints. For proliferation assays for adherent cell types, individual cell types are cultured at sub-confluence and relative cell numbers quantified by SRB staining at time points optimized for each system (48 h: 3C and CASM3C systems; 72 h: BT and HDF3CGF systems; 96 h: SAg system). SRB was performed by staining cells with 0.1% SRB after fixation with 10% TCA and reading wells at 560 nm.Viability and proliferation of PBMC (T cells) was quantified by Alamar Blue reduction for the SAg and BT systems. For PBMC viability (referred to as PBMC Cytotoxicity within the assay endpoint names), cells were plated (75,000/well in a 96-well plate) and then chemical samples added for 1 h before addition of activators, SEB and TSST-1 (20 ng/mL final concentration each). Cells were incubated for 90 h. Then, Alamar Blue (20 uL/well) (Invitrogen, Cat DAL1100) was added for 6 h, and the plates were read with a fluorescence microplate reader at 546/580 nm (excitation/emission). For PBMC proliferation, cells were plated and activated as above but incubated for only 16 h prior to addition of Alamar Blue. Plates were read after 6 h.

Which outcome does the source give for `COc1ccc(C(=O)Nc2nc3ccccc3c(NCc3ccccc3)c2C#N)cc1` here?
The outcome was “inactive”.

How did the AC50 turn out when `O=C(N[C@@H](c1ccccc1)[C@@H]1CCCCN1)c1cccc(C(F)(F)F)c1Cl` was run?
The AC50 was 32.5 µM (active).

Which outcome does the source give for `CCCCC(CC)COC(=O)CCCCCCCC(=O)OCC(CC)CCCC` (stereo not given) here?
Its outcome is “inactive”.

With `O=C1O[C@H]([C@H](O)CO)C(O)=C1O` as the compound, how does the outcome read?
The outcome was “inactive”.

Which outcome does the source give for `Nc1nc(Cl)nc2c1ncn2[C@H]1C[C@H](O)[C@@H](CO)O1` here?
The outcome was “inactive”.

`O=C1c2c(O)cccc2Cc2cccc(O)c21` was tested. Which AC50 did it give?
Its AC50 is 27.8 µM (active).

How did the AC50 turn out when `Cc1c(C)c2c(c(C)c1O)CCC(C)(COc1ccc(CC3SC(=O)NC3=O)cc1)O2` (stereo not given) was run?
Its AC50 is 12 µM (active).

`CCC(C)N(C)C(=O)c1cc2ccccc2c(-c2ccccc2Cl)n1` (stereo not given) was tested. Which outcome did it give?
Its outcome is “inactive”.

How did the outcome turn out when `CC(C)(O)c1ccc(CNC(=O)c2cccnc2Oc2ccc(F)cc2)cc1` was run?
Its outcome is “inactive”.

For `CCCCC(CC)CO` (stereo not given), which outcome is on record?
Its outcome is “inactive”.

For `O=C(O)c1[nH]n(-c2ccc(S(=O)(=O)O)cc2)c(=O)c1N=Nc1ccc(S(=O)(=O)O)cc1`, which outcome is on record?
The outcome was “inactive”.

For `O=C(O)c1cccnc1`, which outcome is on record?
Its outcome is “inactive”.

For `Oc1ccccc1O`, which AC50 is on record?
The AC50 was 20 µM (active).

How did the outcome turn out when `Cc1cc(Cc2ccc(N)c(C)c2)ccc1N` was run?
Its outcome is “inactive”.

Which outcome does the source give for `NC1CCCCC1` here?
Its outcome is “inactive”.

Which outcome does the source give for `Cc1occc(=O)c1O` here?
Its outcome is “inactive”.

For `CC(=O)[C@@]1(O)CC[C@H]2[C@@H]3CCC4=CC(=O)CC[C@]4(C)[C@H]3CC[C@@]21C`, which outcome is on record?
The outcome was “inactive”.

With `O=C1OC(c2ccc(O)cc2)(c2ccc(O)cc2)c2ccccc21` as the compound, how does the outcome read?
The outcome was “inactive”.

`CC(=O)CC(c1ccccc1)c1c(O)c2ccccc2oc1=O` (stereo not given) was tested. Which outcome did it give?
The outcome was “inactive”.

How did the outcome turn out when `CCCC(=O)O` was run?
The outcome was “inactive”.

Which outcome does the source give for `Oc1ccc(O)cc1` here?
The outcome was “inactive”.

How did the outcome turn out when `CCc1nc(N)nc(N)c1-c1ccc(Cl)cc1` was run?
The outcome was “inactive”.

For `CC(COCC(C)OC(=O)c1ccccc1)OC(=O)c1ccccc1` (stereo not given), which outcome is on record?
Its outcome is “inactive”.

With `O=C1NC(=O)C(c2ccccc2)(c2ccccc2)N1` as the compound, how does the outcome read?
The outcome was “inactive”.

For `CCCCCCCCCCCCCCOS(=O)(=O)O`, which AC50 is on record?
Its AC50 is 9.42 µM (active).

`c1ccc2occc2c1` was tested. Which outcome did it give?
The outcome was “inactive”.

With `C=CCc1ccc(OC)c(OC)c1` as the compound, how does the outcome read?
The outcome was “inactive”.

How did the outcome turn out when `O=[Si]=O` was run?
Its outcome is “inactive”.

For `CC(C)OC(=O)C(C)(C)Oc1ccc(C(=O)c2ccc(Cl)cc2)cc1`, which outcome is on record?
Its outcome is “inactive”.

With `CSc1ccc(Oc2ccc(S(N)(=O)=O)cc2CN(C)C)cc1C` as the compound, how does the outcome read?
The outcome was “inactive”.

For `COC(=O)CCC(=O)OC`, which outcome is on record?
The outcome was “inactive”.

How did the outcome turn out when `CO[C@@H]1COCC[C@@H]1N[C@@H]1CC[C@@](C(=O)N2CCc3ncc(C(F)(F)F)cc3C2)(C(C)C)C1` was run?
The outcome was “inactive”.

`CN(C)CCCN(C)CCCN(C)C` was tested. Which outcome did it give?
The outcome was “inactive”.

Which outcome does the source give for `CC(N)=O` here?
Its outcome is “inactive”.

Which outcome does the source give for `CC(C)NCC(O)c1ccc(O)c(O)c1` (stereo not given) here?
The outcome was “inactive”.

How did the outcome turn out when `C/C=C/c1ccc(OC)cc1` was run?
Its outcome is “inactive”.

Which outcome does the source give for `O=NO` here?
The outcome was “inactive”.

Which outcome does the source give for `CC(C)(C)c1ccccc1` here?
The outcome was “inactive”.

How did the outcome turn out when `CN(C)C(=O)NC1(c2ccccc2)CCN(CCC[C@]2(c3ccc(Cl)c(Cl)c3)CCCN(C(=O)c3ccccc3)C2)CC1` was run?
The outcome was “inactive”.

`CCCCOC(=O)CCCCC(=O)OCCCC` was tested. Which outcome did it give?
The outcome was “inactive”.
